PostGolgi yeast – growth inhibition of a yeast mutant, post-Golgi transport screen. 98,000 tested, 0.9% active. inhibition, % at 10 µM. post-Golgi transport phenotypic cell assay;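 note: yeast cells grown in 1536-well plates; yeast grown about 18 h at 30C before absorbance read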
CYP2C9 inh – human CYP2C9 inhibition; P11712; CYP2C9 Supersomes, luciferin-H conversion, luminescence; inhibition, % at 5 µM; 96,000 tested, 20% active;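 active = blocking of liver enzyme CYP2C9 beyond about 50% at 5 µM, limit read from the data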
Target sequence (P11712 whole entry, looked up): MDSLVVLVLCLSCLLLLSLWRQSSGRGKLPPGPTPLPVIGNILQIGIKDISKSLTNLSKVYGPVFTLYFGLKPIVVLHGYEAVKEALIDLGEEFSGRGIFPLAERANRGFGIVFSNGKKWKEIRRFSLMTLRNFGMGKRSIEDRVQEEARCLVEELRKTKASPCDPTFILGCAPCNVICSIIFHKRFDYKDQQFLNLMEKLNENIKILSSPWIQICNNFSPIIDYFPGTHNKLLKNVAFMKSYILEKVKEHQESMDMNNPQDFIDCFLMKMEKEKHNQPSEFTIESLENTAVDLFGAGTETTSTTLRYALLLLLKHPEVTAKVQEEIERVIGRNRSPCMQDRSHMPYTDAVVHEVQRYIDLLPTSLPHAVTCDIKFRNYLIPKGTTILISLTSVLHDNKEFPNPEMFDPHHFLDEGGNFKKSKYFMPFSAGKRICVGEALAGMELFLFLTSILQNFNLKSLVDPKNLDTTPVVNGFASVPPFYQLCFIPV
CYP2C9 activ – CYP2C9 (human) activation; P11712; recombinant CYP2C9, luciferin-H conversion, luminescence; hits give high values; factor 1 = untreated enzyme, 0 = blocked; activation factor at 5 µM; 96,000 tested, 1.4% active; AID 1024;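 active = activation factor of 2 or more for CYP2C9 at a 5 µM dose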
CYP2C19 inh – inhibitors of human CYP2C19; P33261; CYP2C19 Supersomes, luciferin-H EGE luminescence, 30 min; 96,000 tested, 21% active; inhibition, % at 5 µM; AID 778;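 active = CYP2C19 inhibition above a set limit at 5 µM in the primary screen, cut at about 50% in these data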
PostGolgi ctrl – growth of the yeast control strain, post-Golgi counter-screen; AID 738; 98,000 tested, 5% active; inhibition, % at 10 µM; efflux-deficient yeast background strain, growth absorbance A615, 16 h
CYP2C19 activ – cytochrome P450 2C19 (human) activation. 96,000 tested, under 10 active. activation factor at 5 µM. recombinant CYP2C19, luciferin-H EGE luminescence; hits give high values; 0 = fully inhibited enzyme, 1 = untreated enzyme. P33261;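 active = activation factor of at least 2 at 5 µM in the primary screen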
Numbers stand for hits. A selection: hits, their analogues and other compounds. The true share with any hit is near 32%. Cut-off read from the data, not from the text of the source, unless noted: active = inhibition above about 30%; inactive = the rest.

For OCc1nc2ccccc2n1CCCOc1ccc(Br)cc1 the results were PostGolgi yeast inactive, CYP2C9 inh inactive, CYP2C9 activ inactive, CYP2C19 inh inactive, PostGolgi ctrl 45 and CYP2C19 activ inactive.
Cc1c(NS(=O)(=O)c2cccc(C(=O)NCc3ccncc3)c2)c(=O)n(-c2ccccc2)n1C was read as PostGolgi yeast inactive, CYP2C9 inh inactive, CYP2C9 activ inactive, CYP2C19 inh inactive, PostGolgi ctrl inactive and CYP2C19 activ inactive.
Screening CCNC(=O)/N=C1/NC(=O)C(C(C)C)O1 (centres undefined) returned PostGolgi yeast inactive, CYP2C9 inh inactive, CYP2C9 activ inactive, CYP2C19 inh inactive, PostGolgi ctrl inactive and CYP2C19 activ inactive.
`O=C(c1ccco1)N1CCN(C(=O)c2cc3c(=O)oc4ccccc4c3s2)CC1` gave PostGolgi yeast inactive, CYP2C9 inh 61.0, CYP2C9 activ inactive, CYP2C19 inh inactive, PostGolgi ctrl inactive and CYP2C19 activ inactive.
Screening CCOc1ccc(S(=O)(=O)Nc2cccc(N(C)S(C)(=O)=O)c2)cc1 returned PostGolgi yeast inactive, CYP2C9 inh inactive, CYP2C9 activ inactive, CYP2C19 inh 93, PostGolgi ctrl inactive and CYP2C19 activ inactive.
`O=C(CCC(=O)OCC(=O)c1ccc(Br)cc1)NC1CCCCC1` gave PostGolgi yeast inactive, CYP2C9 inh inactive, CYP2C9 activ inactive, CYP2C19 inh inactive, PostGolgi ctrl 37.0 and CYP2C19 activ inactive.
Screening CC1Cc2cc(/C(O)=C3/C(=O)C(=O)N(CC4CCCO4)C3c3ccco3)ccc2O1 (centres undefined) returned PostGolgi yeast inactive, CYP2C9 inh inactive, CYP2C9 activ inactive, CYP2C19 inh inactive, PostGolgi ctrl inactive and CYP2C19 activ inactive.
For Cc1ccc(S(=O)(=O)N2CCN(S(=O)(=O)c3ccccc3)C2c2ccc(N(C)C)cc2)cc1 (centres undefined) the results were PostGolgi yeast inactive, CYP2C9 inh 87.8, CYP2C9 activ inactive, CYP2C19 inh 94.2, PostGolgi ctrl inactive and CYP2C19 activ inactive.
CCn1c2ccccc2c2cc(/C=N/n3cn[nH]c3=S)ccc21 was read as PostGolgi yeast inactive, CYP2C9 inh inactive, CYP2C9 activ inactive, CYP2C19 inh 81, PostGolgi ctrl 43 and CYP2C19 activ inactive.
`COC(=O)CCC(=O)N1CCc2cc(S(=O)(=O)N3CCc4ccccc43)ccc21` gave PostGolgi yeast inactive, CYP2C9 inh inactive, CYP2C9 activ inactive, CYP2C19 inh inactive, PostGolgi ctrl inactive and CYP2C19 activ inactive.
`CCCCN1C(=S)SC(C)(C)C1/[N+]([O-])=C/c1cccnc1` (centres undefined) gave PostGolgi yeast inactive, CYP2C9 inh inactive, CYP2C9 activ inactive, CYP2C19 inh inactive, PostGolgi ctrl inactive and CYP2C19 activ inactive.
For O=c1c(Cc2ccc(Cl)cc2Cl)c(O)ccn1Cc1ccc(Cl)cc1 the results were PostGolgi yeast inactive, CYP2C9 inh inactive, CYP2C9 activ inactive, CYP2C19 inh 54, PostGolgi ctrl 62 and CYP2C19 activ inactive.
`CSC(=NCc1cccnc1)NS(=O)(=O)c1cccs1` gave PostGolgi yeast inactive, CYP2C9 inh inactive, CYP2C9 activ inactive, CYP2C19 inh 65, PostGolgi ctrl inactive and CYP2C19 activ inactive.
O=C(CCC(=O)N1CCCc2ccccc21)N1CCN(S(=O)(=O)c2ccccc2)CC1 was read as PostGolgi yeast inactive, CYP2C9 inh inactive, CYP2C9 activ inactive, CYP2C19 inh inactive, PostGolgi ctrl inactive and CYP2C19 activ inactive.
For COCCn1c(CN2CC(C)CC(C)C2)nc2c1c(=O)n(C)c(=O)n2C (centres undefined) the results were PostGolgi yeast inactive, CYP2C9 inh inactive, CYP2C9 activ inactive, CYP2C19 inh inactive, PostGolgi ctrl inactive and CYP2C19 activ inactive.
N#CCCC12CCCCC1=Nc1ccccc12 (centres undefined) was read as CYP2C9 inh inactive, CYP2C9 activ inactive, CYP2C19 inh inactive and CYP2C19 activ inactive.
Screening O=C(N/N=C/c1cccc(OCc2ccccc2)c1)c1cccs1 returned PostGolgi yeast inactive, CYP2C9 inh 83.2, CYP2C9 activ inactive, CYP2C19 inh inactive, PostGolgi ctrl 36.7 and CYP2C19 activ inactive.
CCCOc1ccc(C2/C(=C(\O)c3c(C)[nH]c(C(=O)OC)c3C)C(=O)C(=O)N2CCN(C)C)cc1 (centres undefined) was read as PostGolgi yeast inactive, CYP2C9 inh inactive, CYP2C9 activ inactive, CYP2C19 inh inactive, PostGolgi ctrl 31.5 and CYP2C19 activ inactive.
Nc1nc(SCC(=O)Nc2ccccc2-c2ccccc2)n[nH]1 was read as PostGolgi yeast inactive, CYP2C9 inh inactive, CYP2C9 activ inactive, CYP2C19 inh inactive, PostGolgi ctrl inactive and CYP2C19 activ inactive.

High-throughput results: PubChem BioAssay, several laboratories
